Experimental data taken from PubChem BioAssay.
Calls of active or inactive are those of the source.

How the values were obtained:
[1] = optical density shifts of acrAB sulA E. coli – strain DRC41, OD650, 48 h, E. coli filamentation inducer project, primary screen (AID 1152); conditions: higher = more signal, called active from +8 up or from −8 down;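 note: E. coli MC1000 strain DRC41 lacking acrAB efflux pump and sulA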
[2] = probe aLefty1 binding on compound microarray – biochemical, small-molecule microarray, 635/667 nm fluorescence, primary screen (AID 1153); conditions: higher = more signal;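 note: score merges spot fluorescence with signal-to-noise ratio from the scanned slide images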
[3] = plasmodial surface anion channel blockers, osmotic lysis – cell-based, P. falciparum Indochina, OD700, 1 h, primary screen (AID 1154); conditions: P. falciparum Indochina infected RBC osmotic lysis, higher = more signal, called active from +8 up or from −8 down
[4] = plasmodial surface anion channel blockers, osmotic lysis – cell-based, P. falciparum Indochina, OD700, 2 h, primary screen (AID 1155);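 note: lysis reports solute entry through the parasite surface anion channel PSAC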; conditions: P. falciparum Indochina infected erythrocytes, higher = more signal, called active from +8 up or from −8 down
[5] = changes in parasitized red cell lysis, either direction – P. falciparum Indochina, OD700, 3 h, PSAC antagonist project, primary screen (AID 1156); conditions: P. falciparum-infected erythrocytes, osmotic lysis, higher = more signal, called active from +8 up or from −8 down
[6] = plasmodial surface anion channel blockers, osmotic lysis – cell-based, P. falciparum Indochina, OD700, 18 h, primary screen (AID 1157); conditions: P. falciparum Indochina infected erythrocytes, osmotic lysis OD700, 18 h; higher = more signal, called active from +8 up or from −8 down
[7] = S6 kinase pathway phospho-S6 level changes – cell-based, A549, cytoblot, luminescence, serum-stimulated, primary screen (AID 1158); conditions: 5 h, higher = more signal;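 note: serum-stimulated A549 lung adenocarcinoma cells; signal is phosphorylated S6 detected by cytoblot immunostaining with HRP secondary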
[8] = target: NADPH oxidase 2 (Homo sapiens) (UniProt P04839); assay: compounds shifting NOX2 Amplex Red fluorescence – cell-based, HEK293-NOX2, PMA-stimulated, NOX inhibitor project, primary screen (AID 1159); conditions: 45 min, higher = more signal, called active from +8 up or from −8 down; note: test concentration not given here
Sequence of NADPH oxidase 2 (Homo sapiens) (P04839 whole entry, looked up): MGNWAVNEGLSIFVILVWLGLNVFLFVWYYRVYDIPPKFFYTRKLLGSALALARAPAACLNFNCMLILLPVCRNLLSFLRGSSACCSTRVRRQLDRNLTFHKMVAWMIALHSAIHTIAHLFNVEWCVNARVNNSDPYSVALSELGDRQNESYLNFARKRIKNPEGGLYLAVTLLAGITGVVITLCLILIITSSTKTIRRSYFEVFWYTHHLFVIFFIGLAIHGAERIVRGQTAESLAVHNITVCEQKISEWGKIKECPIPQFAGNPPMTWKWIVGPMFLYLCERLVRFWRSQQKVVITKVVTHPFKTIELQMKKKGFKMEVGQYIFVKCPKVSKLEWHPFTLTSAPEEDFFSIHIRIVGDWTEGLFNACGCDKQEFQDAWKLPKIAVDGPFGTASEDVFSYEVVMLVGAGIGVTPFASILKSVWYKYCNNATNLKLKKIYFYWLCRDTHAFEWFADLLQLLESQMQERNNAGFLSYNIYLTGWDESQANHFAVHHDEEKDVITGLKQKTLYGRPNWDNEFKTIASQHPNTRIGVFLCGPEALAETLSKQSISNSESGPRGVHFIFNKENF

[9] = target: NADPH oxidase 4 (Homo sapiens) (UniProt Q9NPH5); assay: compounds shifting NOX4 Amplex Red fluorescence – cell-based, HEK293-NOX4, tetracycline-induced, NOX inhibitor project, primary screen (AID 1160); conditions: HEK293-NOX4, Amplex Red H2O2 fluorescence, 45 min; higher = more signal, called active from +8 up or from −8 down
Sequence of NADPH oxidase 4 (Homo sapiens) (Q9NPH5 whole entry, looked up): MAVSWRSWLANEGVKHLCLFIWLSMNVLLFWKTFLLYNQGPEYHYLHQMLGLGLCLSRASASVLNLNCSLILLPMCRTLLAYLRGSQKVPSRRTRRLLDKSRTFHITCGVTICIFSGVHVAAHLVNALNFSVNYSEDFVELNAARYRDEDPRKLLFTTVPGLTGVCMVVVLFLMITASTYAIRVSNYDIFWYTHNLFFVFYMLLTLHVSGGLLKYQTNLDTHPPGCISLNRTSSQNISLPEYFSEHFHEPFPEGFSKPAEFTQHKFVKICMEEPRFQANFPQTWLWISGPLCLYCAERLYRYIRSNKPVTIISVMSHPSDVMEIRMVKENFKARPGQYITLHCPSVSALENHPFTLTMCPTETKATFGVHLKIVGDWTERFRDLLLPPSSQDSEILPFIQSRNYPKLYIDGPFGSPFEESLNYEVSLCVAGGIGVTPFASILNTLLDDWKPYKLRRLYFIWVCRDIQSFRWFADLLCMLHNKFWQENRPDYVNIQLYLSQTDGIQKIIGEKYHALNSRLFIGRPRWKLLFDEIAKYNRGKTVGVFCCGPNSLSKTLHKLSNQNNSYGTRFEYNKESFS

[10] = target: NADPH oxidase 5 (Homo sapiens) (UniProt Q96PH1); assay: compounds shifting NOX5 Amplex Red fluorescence – cell-based, HEK293-NOX5, NOX inhibitor project, primary screen (AID 1161); conditions: HEK293-NOX5, ionomycin, 45 min, higher = more signal
Sequence of NADPH oxidase 5 (Homo sapiens) (Q96PH1 whole entry, looked up): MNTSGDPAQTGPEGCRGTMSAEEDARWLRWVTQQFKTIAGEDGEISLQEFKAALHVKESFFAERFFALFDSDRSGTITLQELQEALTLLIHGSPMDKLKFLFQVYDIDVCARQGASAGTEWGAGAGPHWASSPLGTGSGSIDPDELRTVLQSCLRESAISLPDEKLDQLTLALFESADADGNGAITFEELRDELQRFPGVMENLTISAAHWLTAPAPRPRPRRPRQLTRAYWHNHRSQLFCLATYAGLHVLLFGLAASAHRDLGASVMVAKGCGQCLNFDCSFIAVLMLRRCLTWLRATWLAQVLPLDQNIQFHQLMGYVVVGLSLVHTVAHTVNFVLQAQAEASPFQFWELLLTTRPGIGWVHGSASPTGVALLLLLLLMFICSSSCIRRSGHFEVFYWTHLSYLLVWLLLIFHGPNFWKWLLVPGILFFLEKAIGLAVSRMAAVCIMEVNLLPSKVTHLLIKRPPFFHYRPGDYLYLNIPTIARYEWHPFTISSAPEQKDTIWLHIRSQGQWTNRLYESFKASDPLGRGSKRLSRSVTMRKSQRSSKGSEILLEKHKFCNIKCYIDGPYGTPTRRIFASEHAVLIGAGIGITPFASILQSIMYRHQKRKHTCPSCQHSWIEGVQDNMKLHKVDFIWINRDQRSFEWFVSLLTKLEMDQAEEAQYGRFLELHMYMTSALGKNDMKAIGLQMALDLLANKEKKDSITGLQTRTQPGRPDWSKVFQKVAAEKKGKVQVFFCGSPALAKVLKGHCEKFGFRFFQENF

[11] = compound effects on lung adenocarcinoma cell viability – A549, calcein-AM fluorescence, 48 h, basal, profiling panel (AID 1162); conditions: higher = more signal; note: test concentration not given here
[12] = compound effects on differentiated 3T3-L1 adipocyte viability – cell-based, 3T3-L1 adipocytes, calcein-AM fluorescence, 48 h, basal, profiling panel (AID 1163); conditions: 3T3-L1 adipocytes viability, higher = more signal; note: test concentration not given here
[13] = compound effects on hepatocellular carcinoma cell viability – HepG2, calcein-AM fluorescence, 48 h, basal, profiling panel (AID 1164); conditions: higher = more signal; note: test concentration not given here
[14] = compound effects on multiple myeloma cell viability – MM1S, calcein-AM fluorescence, 48 h, basal, profiling panel (AID 1165); conditions: higher = more signal; note: test concentration not given here
[15] = calcein-AM signal in unstimulated myeloma cells – cell-based, calcein-AM fluorescence, 48 h, PK04 Diversity Set, profiling panel (AID 1166); conditions: RPMI8226 myeloma viability, higher = more signal;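 note: cells grown under basal conditions without added stimulus; test concentration not given here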
[16] = JC-1 mitochondrial signal, unstimulated HepG2 cells – cell-based, JC-1 fluorescence, 24 h, 100 nL compound, profiling panel (AID 1167); conditions: HepG2 mitochondrial potential, higher = more signal; note: test concentration not given here
[17] = JC-1 mitochondrial signal, unstimulated adipocytes – cell-based, JC-1 fluorescence, 3T3-L1 adipocytes, 24 h, 100 nL compound, profiling panel (AID 1168); conditions: JC-1 mitochondrial fluorescence, higher = more signal, called active from +8 up or from −8 down; note: test concentration not given here
[18] = JC-1 mitochondrial signal, unstimulated myeloma cells – cell-based, JC-1 fluorescence, RPMI8226, 24 h, 100 nL compound, profiling panel (AID 1169); conditions: JC-1 mitochondrial potential fluorescence, higher = more signal; note: test concentration not given here
[19] = JC-1 mitochondrial signal, unstimulated MM1S myeloma – cell-based, JC-1 fluorescence, 24 h, 100 nL compound, profiling panel (AID 1170); conditions: MM1S mitochondrial potential, higher = more signal; note: test concentration not given here
[20] = resazurin metabolic signal in A549 cells – cell-based, resazurin fluorescence, 24 h, PK04 Diversity Set, profiling panel (AID 1171); conditions: A549 viability, higher = more signal, called active from +8 up or from −8 down; note: test concentration not given here

Row | SMILES | z-score [1] | composite z-score [2] | z-score [3] | z-score [4] | z-score [5] | z-score [6] | z-score [7] | z-score [8] | z-score [9] | z-score [10] | z-score [11] | z-score [12] | z-score [13] | z-score [14] | z-score [15] | z-score [16] | z-score [17] | z-score [18] | z-score [19] | z-score [20]
1 | CC(C)=CCCC(C)=CC(O)C1C=CC2C(=O)N(c3ccccc3)C(=O)C2N1Nc1ccccc1F (stereo not given) | 0.404 (inactive) | -0.233 | 1.7 (inactive) | -0.389 (inactive) | -0.391 (inactive) | -0.789 (inactive) | -0.162 | -0.199 (inactive) | -0.284 (inactive) | 0.83 | 0.154 | 0.0094 | 0.443 | 0.381 | -0.93 | -0.143 | -0.507 (inactive) | -0.271 | -0.426 | 0.598 (inactive)
2 | NC(=O)N1C(=O)C2C(C1=O)C1C=C(CCCO)C2C(C2CC2)N1Cc1cccc(OC(F)(F)F)c1 (stereo not given) | -0.778 (inactive) | -0.195 | 1.03 (inactive) | 0.275 (inactive) | -0.351 (inactive) | 0.161 (inactive) | -0.898 | 0.699 (inactive) | -0.685 (inactive) | -0.738 | -0.307 | 0.0635 | 0.801 | -2.82 | 0.0097 | -0.348 | 0.418 (inactive) | 0.191 | 0.645 | -0.334 (inactive)
3 | CN1C(=O)C2C=CC(C(O)c3ccc(F)cc3)N(NC(=O)OC(C)(C)C)C2C1=O (stereo not given) | -1.73 (inactive) | 0.101 | -0.468 (inactive) | 0.477 (inactive) | 0.008 (inactive) | 0.901 (inactive) | -1.28 | -0.46 (inactive) | -0.56 (inactive) | -0.481 | -0.834 | -0.528 | 0.0643 | -2.82 | -0.0542 | -0.8 | -0.517 (inactive) | 0.247 | 1.3 | -1.18 (inactive)
4 | C=C[C@@H](C)[C@@H](OC(=O)Nc1ccc(SC)cc1)c1ccc(OCCO)cc1 | -0.707 (inactive) | -0.156 | 29.1 (active) | 20.2 (active) | 4.42 (inactive) | 1.9 (inactive) | 0.241 | -1.21 (inactive) | -0.0499 (inactive) | -0.431 | -0.555 | 0.248 | -1.37 | -1.08 | -0.425 | -2.54 | -0.75 (inactive) | -0.15 | -0.434 | 0.491 (inactive)
